DT40 TDP1 no CPT: qHTS for Inhibitors of human tyrosyl-DNA phosphodiesterase 1 (TDP1): qHTS in cells in absence of CPT; DT40 Tdp1-/- hTDP1 cells, no CPT, ATP luminescence, 48 h; Potency, µM (doses to about 46.2 µM), for the others: at the highest dose activity change, negative = growth inhibition, usual class: inhibitors; 420,000 tested, 15% active; note: potency is the fitted concentration of half-maximal effect; nearly all actives have a fitted effect of over 55% in size
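Stably hTDP1-transfected Tdp1-null chicken DT40 cells were treated with library compounds minus camptothecin and grown for at least 48 hr at 37 °C, after which cellular ATP was quantified by luminescence.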
DT40 TDP1 CPT: growth inhibition of DT40 Tdp1-/-;hTDP1 cells with camptothecin (screen for TDP1 inhibitors); 420,000 tested, 12% active; chicken DT40 Tdp1-/-;hTDP1 cells + 20 nM CPT, ATP luminescence, 48 h; AID 686979; Potency, µM (doses to about 46.2 µM), inactives show at the top dose activity change, negative = growth inhibition, actives largely listed as inhibitors; note: potency is the fitted concentration of half-maximal effect; nearly all actives have a fitted effect of over 55% in size
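Chicken DT40 Tdp1-/- cells complemented with human TDP1, 400 cells/well, exposed to compounds plus 20 nM camptothecin for at least 48 h at 37 C; viability read as ATP content by CellTiter-Glo luminescence.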
HT1080NT lethal: kills 2HG-producing HT-1080-NT fibrosarcoma cells | Potency, µM (top dose mostly 46.1 µM), without a hit: top-dose activity, negative = less viability, most hits filed as cytotoxic | 360,000 tested, 1.6% active | HT-1080-NT fibrosarcoma viability, CellTiter-Glo ATP luminescence, 48 h;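 note: NT is the 2HG producing partner of a matched IDH1 knockdown line; potency is the fitted concentration of half-maximal effect; 0% = DMSO-treated cells and -100% = media-only wells without cells; nearly all actives have a fitted effect of over 55% in size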
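Viability by CellTiter-Glo luminescence after 48 h compound exposure at 37C of HT-1080-NT cells (750/well, RPMI, 5% FBS). % activity scaled between DMSO wells and medium-only wells, then curve-fitted and categorized by curve class.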
IL1B secr inh: inflammasome signaling inhibition, IL-1 beta readout; THP-1 LPS/ATP IL-1B secretion, AlphaLISA, 16 h; stronger effect = lower value; activity change, % at 57.5 µM; 360,000 tested, 4.7% active; AID 743279; in the data active = activity change below about -50%; inconclusive = mostly about -30% to -49%
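Secreted IL-1B measured by AlphaLISA bead assay after 16 h compound exposure of THP-1 cells; compounds (final up to 57.5 uM) added 1 h before LPS (250 ng/mL) and ATP (1.25 mM) stimulation; lower signal means less secretion.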
HT1080 IDH1KD tx: kills HT-1080 cells with IDH1 knockdown; Potency, µM (top dose mostly 46.1 µM), inactives show at the top dose activity, negative = toxicity, actives largely listed as cytotoxic; HT-1080 IDH1 knockdown viability, ATP luminescence, 48 h; 360,000 tested, 2% active;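 note: potency is the fitted concentration of half-maximal effect; 0% = DMSO wells and -100% = cell-free medium wells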
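Knockdown cells (IDH1KD HT-1080) received compounds 2 h after plating at 750 cells/well and were kept 48 h at 37 °C in 5% FBS RPMI. A CellTiter-Glo luminescence read gave % activity for curve fitting.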
* marks the source's active call; other numbers are inactive results; ? = inconclusive; . = not tested or not shown; ! = a repeat was not active; [ ] = another dose, or the depositor's remark. Only some compounds are listed: those with a hit (about 19% of all), similar ones and a draw of the others. Unless noted, calls come from the whole dose curve; as a rule, active = well fitted curve in the direction sought with a large enough effect; inconclusive = small, poorly fitted or top-dose-only effect, or another doubt; inactive = no such curve, though single readings can be large; an effect the other way counts as inactive or inconclusive. Unless noted, % is set by controls: 0 for no effect and ±100 for the full control effect.

SMILES	DT40 TDP1 no CPT	DT40 TDP1 CPT	HT1080NT lethal	IL1B secr inh	HT1080 IDH1KD tx
O=C(N/N=C/c1ccc(O)c(O)c1)NC12CC3CC(CC(C3)C1)C2	14.6µM*	11.6µM*	-3.6%	-81.7*	?
CCCCn1c(N)c(N(CCC(C)C)C(=O)CC2CCCCC2)c(=O)[nH]c1=O	-14.5%	-16.9%	-0.1%	0.3	-1.1%
CCOC(=O)C1=NNC(C(=O)c2ccccc2)C1c1ccc(C)cc1 (centres undefined)	-22.3%	-15.2%	9.6%	7.4	1.1%
O=C(COC(=O)c1cc(=O)[nH]c2ccccc12)NC(=O)c1ccccc1	-0.4%	-1.6%	7.0%	1.1	-20.4%
COCCCN=C1NN=C(c2cc(C)n(-c3ccccc3F)c2C)CS1	8.2µM*	16.4µM*	?	16.7	?
CC1(C(=O)NCCC(F)(F)F)Cc2c(-c3cccc(C(N)=O)c3)ccnc2O1 (centres undefined)	0.82µM*	?	?	-8.7	?
CCC/C=C/c1ccc(CN2C(CC(C)C)C(=O)N(Cc3cn(CCOCOC)nn3)CCS2(=O)=O)cc1 (centres undefined)	-27.4%	-15.1%	0.6%	-13.8	8.1%
NC1=NC[C@H](Cc2ccc(O)cc2)N1CCc1cccc(F)c1	?	-15.6%	3.3%	-5.9	2.5%
COc1ccc(CN(Cc2ccco2)C(=O)COc2ccc(Cl)cc2C)cc1	20.6µM*	?	.	.	.
O=C(NCc1ccc2c(c1)OCO2)c1cc(-c2ccccn2)nc2ccccc12	?	-27.5%	1.1%	-81.9*	-4.4%
COc1ccc(C)cc1S(=O)(=O)N1CCN(S(=O)(=O)c2cc(C)ccc2OC)CC1	-14.6%	-13.0%	-0.6%	-4.2	0.8%
CCCN(CCC)S(=O)(=O)c1ccc2c(c1)CCCN2C(C)=O	?	-18.9%	-4.0%	24.4	-11.2%
CN(C)S(=O)(=O)c1cccc(NC(=O)c2ccc(NS(=O)(=O)c3cccs3)cc2)c1	-21.9%	-24.8%	4.4%	0.0	-1.2%
Cc1ccc(CC(=O)Nc2nnc(-c3ccc(F)cc3)o2)c(C)c1	16.4µM*	?	1.8%	-1.1	-1.6%
O=C(NCc1nnnn1-c1ccc(Cl)cc1)C(=O)c1c[nH]c2ccccc12	-24.7%	-1.7%	-3.0%	-14.2	-2.1%
C[C@@H]1c2ccccc2N2C[C@H](Cc3ccc(C(=O)c4ccccc4)cc3)C[C@@H]12	?	-12.7%	-1.5%	-4.1	-3.7%
CC(NCC(O)COCc1ccc(Cl)cc1)c1ccccc1 (centres undefined)	?	?	-28.0%	-58.5*	?
COc1ccc(N=C2SC(CC(=O)Nc3ccc(OC)cc3OC)C(=O)N2C)cc1 (centres undefined)	-22.2%	-8.6%	7.3%	12.4	-3.2%
Oc1[nH]c2ccccc2c1N=Nc1ccccn1	-1.6%	0.4%	12.1%	-3.3	5.0%
O=C(/C=C/Sc1ccc(C(F)(F)F)cn1)c1ccccc1	2.31µM*	2.91µM*	-1.6%	?	4.7%
COC(=O)c1ccc2cc(C)cc(C)c2n1	-10.7%	-6.4%	13.2%	22.8	15.0%
CC[C@@H](NCCCn1ccc(NC(=O)OCc2ccccc2)nc1=O)c1ccccc1	16.4µM*	?	-4.2%	-27.0	-20.9%
CCSc1c([N+](=O)[O-])c(=O)n(-c2ccccc2)c2ccccc12	?	-23.6%	-0.1%	-5.9	-2.5%
Cc1ccc(C(=O)Nc2ccc(Br)c(C(F)(F)F)c2)cc1	23.1µM*	?	-26.5%	?	?
Clc1ccccc1-c1nccc(-n2ccnc2)n1	-1.1%	3.7%	.	.	.
SMILES	DT40 TDP1 no CPT	DT40 TDP1 CPT	HT1080NT lethal	IL1B secr inh	HT1080 IDH1KD tx
C=C[C@@H]1c2c(F)cccc2N(S(=O)(=O)c2ccc(C)cc2)[C@H](c2ccc(OC(C)=O)cc2)C1(C#N)C#N	20.6µM*	?	?	-6.6	?
COc1cc(OC)cc(C(=O)N[C@H](C(=O)NC23CC4CC(CC(C4)C2)C3)C(C)C)c1	?	29.1µM*	-25.0%	32.7	-21.6%
CCC(C)NC(=O)c1cccc(OCc2c(C)noc2C)c1 (centres undefined)	9.4%	11.1%	4.1%	-16.2	0.6%
O=C(NCc1ccccc1)c1ccc(CS(=O)(=O)Cc2ccccc2F)o1	?	-38.2%	16.0%	25.3	12.4%
OC(CNCc1ccccc1)COCc1ccc(Cl)cc1 (centres undefined)	-4.8%	6.6%	-27.5%	-13.5	-15.6%
Cc1ccc(-n2[nH]c(C)c(/C=N/Nc3ccc([N+](=O)[O-])cc3[N+](=O)[O-])c2=O)cc1C	20.6µM*	?	?	-14.9	20.6µM*
CCCn1c(N)c(N(CCOC)C(=O)c2ccc(F)cc2F)c(=O)[nH]c1=O	-13.0%	-6.2%	18.4%	14.5	11.2%
CCCc1nn2c(=O)cc(COC(=O)c3ccc(NC(=O)CCc4ccccc4)cc3)nc2s1	-15.4%	-2.4%	.	.	.
O=C1C(=O)N(C2CCN(C(=O)c3ccccc3Cl)CC2)CCN1Cc1ccc(F)cc1	4.7%	-4.5%	.	.	.
CC(O)CNc1nc2c(c(=O)n(Cc3ccc(Cl)c(Cl)c3)c(=O)n2C)n1C (centres undefined)	?	?	-0.4%	?	-15.9%
Cc1ccc(C(=O)NCCc2nnc3n2CCN(Cc2ccc4ccccc4c2)CC3)c(C)c1	?	7.0%	.	.	.
COc1ccc(C(=O)N(C)Cc2ccc(C)o2)cc1OC1CCN(C(C)C)CC1	-21.3%	-29.4%	-4.4%	-3.8	-4.1%
O=C1NC(=O)C2(CCCCC2)N1	6.9%	-0.8%	0.3%	-0.9	18.9%
C1CC(CN2CCOCC2)CN(Cc2nc(CC3CC3)no2)C1 (centres undefined)	9.1%	-1.9%	-7.9%	7.0	-0.9%
C[C@@H]1[C@H](c2ccccc2)OCCS(=O)(=O)N1Cc1cccc(C(F)(F)F)c1	17.8µM*	?	.	.	.
O=C(OCc1ccccc1)N1CCC2CC1c1cc(-c3ccccc3)ccc12 (centres undefined)	23.1µM*	?	0.5%	2.5	5.0%
Cc1cc(C(=O)COC(=O)c2cccnc2Cl)c(C)n1CC1CCCO1 (centres undefined)	?	23.1µM*	4.0%	25.3	0.1%
COc1cccc(CNC(=O)c2ccccc2SCC(=O)N2CCCC2)c1	-4.0%	-12.1%	0.2%	-5.2	8.2%
Cc1c(/C=N\NC(=O)C2COc3ccccc3O2)c2ccccc2n1C (centres undefined)	0.92µM*	0.731µM*	0.651µM*	2.8	0.651µM*
Cc1ccc(C(=O)/C=C/C(=O)O)cc1	25.9µM*	?	?	-6.1	?

Compound activity as filed in PubChem BioAssay.
